Screening data from PubChem.
ATXN2 expr inh = ATXN2 expression inhibition | HEK-293 ATXN2-luciferase reporter, luminescence, 24 h | AID 1745845 | 0.72% of 360,000 active | Potency, µM (top dose mostly 57 µM), inactives show at the top dose activity change, negative = inhibition, usual class: inhibitors; note: % is set by controls: 0 for no effect and ±100 for the full control effect; nearly all actives have a fitted effect of over 55% in size
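qHTS (up to 57 uM final) was run with 24 h compound exposure of reporter cells at 37 °C. Each well was multiplexed: SteadyGlo luminescence measured ATXN2-luciferase expression after a fluorogenic Gly-Phe-AFC viability readout (25 uM final).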
TGFb SMAD3 inh = inhibitors of TGF-b signaling | AID 588855 | Potency, µM (top dose mostly 46.1 µM), inactives show top-dose activity, negative = inhibition, usual class: inhibitors | 1.2% of 410,000 active | HepG2 CAGA-GFP TGF-b/SMAD3 reporter, GFP fluorescence, 18 h; TGF-beta stimulated, 500 pg/mL final; note: % is set by controls: 0 for no effect and ±100 for the full control effect; nearly all actives have a fitted effect of over 65% in size
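Inhibition of TGF-beta-driven CAGA-GFP reporter expression in HEPG2 cells is measured by cellular GFP fluorescence after 18 h stimulation with 500 pg/mL recombinant TGF-beta in 1% FBS medium at 37 degrees C.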
S2 tox = reduces viability in counter-screen for ATXN expression inhibitors | S2 cells (HEK-293 line with an ATXN2-luciferase reporter) viability, CellTiter-Fluor protease fluorescence, 24 h | Potency, µM (doses to about 56.7 µM), most hits filed as cytotoxic | 0.49% of 400,000 active | AID 651635; note: nearly all actives have a fitted effect of over 40% in size
Apoferritin bind = binds horse apoferritin like a general anesthetic; P02791; apoferritin/1-aminoanthracene competitive binding, fluorescence; AID 485281; Potency, µM (doses to about 77.5 µM), inactives show at the highest dose activity change, negative = displacement, most hits filed as inhibitors; 0.074% of 350,000 active; note: % is set by controls: 0 for no effect and ±100 for the full control effect; nearly all actives have a fitted effect of over 20% in size
Target sequence (P02791 2-175 limits assumed): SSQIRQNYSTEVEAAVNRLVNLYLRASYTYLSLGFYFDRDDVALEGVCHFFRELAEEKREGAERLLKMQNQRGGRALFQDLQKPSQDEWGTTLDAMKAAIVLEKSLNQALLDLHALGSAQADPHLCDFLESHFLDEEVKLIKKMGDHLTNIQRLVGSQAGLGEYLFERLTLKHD
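10 uM apoferritin + 50% sat. 1-AMA, PBS; cpd 10 min RT; Ex380/Em535 endpoint; normalized to free probe vs complex; 4-param Hill fit; propofol titration as pos. ctrl.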
HepG2 viability = counter-screen for TGF-b inhibitors: cytotoxicity in HepG2 cells; 0.76% of 410,000 active; AID 588856; Potency, µM (series often up to 46.1 µM), for the others: at the highest dose activity change, negative = cytotoxicity, hits mostly cytotoxic; HepG2 CAGA-GFP viability, ATP luminescence, 18 h
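CellTiter-Glo luminescence gave cytotoxicity after 18 hours at 37 degrees C. The cells were HepG2 CAGA-GFP in 1% FBS DMEM, stimulated with 500 pg/mL TGF-beta after compound addition. %Activity was normalised to no-cell wells (complete cell-killing) and DMSO (no toxicity), and curves were fitted and classified.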
* = called active by the depositor; i = inactive; ? = inconclusive; . = no result shown; ! = a repeat was not active; [ ] = remark or other dose. In the library only some 2.4% were active in any assay of this set; here they are far more common. Calls come from the whole dose curve; as a rule, active = well fitted curve in the direction sought with a large enough effect; inconclusive = small, poorly fitted or top-dose-only effect, or another doubt; inactive = no such curve, though single readings can be large; an effect the other way counts as inactive or inconclusive. Potency is the fitted concentration of half-maximal effect.

SMILES | ATXN2 expr inh | TGFb SMAD3 inh | S2 tox | Apoferritin bind | HepG2 viability
CC(C)C[C@H](NC(=O)CNC(=O)c1cc(Cl)ccc1Cl)B(O)O | 0.31µM* | . | . | . | .
CC1(C)C(=O)Nc2ccccc2N1C(=O)Cn1ncc(Cl)c(Cl)c1=O | . | -10% | 20µM* | -2% | -22%
C[C@H]1CN([C@@H](C)CO)S(=O)(=O)c2ccc(Br)cc2O[C@H]1CN(C)C(=O)Cc1ccncc1 | 5% | 12% | i | . | 5%
COc1ccc(C2c3ccc4ccccc4c3Oc3ncn(CCCO)c(=N)c32)cc1 (stereo not given) | 25µM* | ? | . | -3% | -117%
COc1ccccc1N1CCN(CC2CN3C(=O)N(C)c4ccccc4C3=N2)CC1 (stereo not given) | . | . | . | -2% | .
Cc1noc(C)c1CSCC(=O)Nc1cccc(C(F)(F)F)c1 | 7% | -8% | i | . | -24%
Cc1cc(=O)[nH]c(N/N=C/c2ccc(OC(=O)c3ccco3)cc2)n1 | -4% | 0% | i | -13% | 0%
COc1ccc(CNC(=O)c2c(N)n(CCCN3CCOCC3)c3nc4ccccc4nc23)cc1 | ? | 11µM* | i | 184% | -115%
CCOc1ccccc1NC(=O)CSc1nccn1Cc1ccc(F)cc1 | . | -8% | . | ? | -27%
CC(C)N1C(=O)CCC1C(=O)NCc1ccc(F)cc1Cl (stereo not given) | 8% | 0% | i | 10% | -6%
COc1cc(=O)n2c(c1C(=O)NC(C)c1ccco1)CCN(C(=O)c1ccccc1SC)CC2 (stereo not given) | . | . | i | . | .
CCCCCCCCCC[n+]1ccc(/C=C/c2c(C)[nH]c3ccccc23)cc1 | . | 211% | . | . | -101%
COc1ccc(Br)cc1/C=C/C(=O)Nc1ccc2ccccc2c1 | 6% | ? | ? | -3% | -16%
OCCNCc1cc(Br)ccc1OCc1ccc(Cl)cc1Cl | ? | ? | ? | 6% | 16µM*
Cc1ccc(-c2ccc(C(=O)Nc3ccccc3)o2)c2ccccc12 | -8% | ? | i | 6% | -10%
C/C(CCN1CCCc2nc(C)c(C)cc21)=N\O[C@@H](C)c1cn([C@H](CO)Cc2ccccc2)nn1 | . | . | . | 10%[15.3 µM] | .
COc1ccccc1NC(=O)Nc1nc(C(N)C(C)C)cs1 (stereo not given) | ? | ? | i | . | -2%
O=S(=O)(Nc1ccc(-c2csc(-c3ccccc3)n2)cc1)c1ccccc1 | -38% | ? | ? | 1% | 14µM*
CC(=O)N1CCc2c(sc(NC(=O)Cc3ccc(F)cc3)c2C(N)=O)C1 | . | 4% | i | -3% | 11µM*
O=C(CCSc1nc2ccccc2s1)N/N=C/c1c(O)ccc2ccccc12 | 3.2µM* | -12% | i | -6% | 1%
CC(=O)Nc1ccc(C(=O)OCc2ccc(Cl)cc2)cc1 | 3% | ? | i | ? | -18%
O=Cc1s/c(=N\S(=O)(=O)c2ccccc2)n(CCCCl)c1Cl | ? | 4µM* | 5µM* | -22% | 8.9µM*
CCOc1cccc(C(=O)N(Cc2cccc(F)c2)C2CCS(=O)(=O)C2)c1 (stereo not given) | 10% | 8% | i | -10% | -38%
COc1ccc(C(=O)Nc2ccc3nc4c(c(Nc5ccccc5OC)c3c2)CCCC4)c(OC)c1 | -4% | -22% | ? | -3% | -19%
CCOC(=O)c1c(NC(=O)/C=C/c2ccc(OCC)c(OC)c2)sc2c1CCC2 | 2% | 5% | i | 1% | -3%
SMILES | ATXN2 expr inh | TGFb SMAD3 inh | S2 tox | Apoferritin bind | HepG2 viability
Cc1cc(NC(c2cccnc2)c2ccc3cccnc3c2O)no1 (stereo not given) | 4µM* | -29% | i | ? | 4%
O=C(O)c1cccc(NCc2cccnc2)c1 | 2% | 5% | i | -3% | -34%
Cc1nn(-c2ccc3ccccc3c2)c(=O)c2ccccc12 | . | -17% | i | ? | -21%
CCCOc1ccc(C(=O)C(CN2CCCC2)c2ccccc2)cc1 (stereo not given) | ? | ? | ? | ? | -92%
Cc1cc(C(=O)NCc2ccc(F)cc2)c2ccccc2n1 | 3% | -7% | i | -5% | -6%
CC(=O)Oc1ccc(N(C(C)=O)S(=O)(=O)c2ccc(Cl)cc2)c2ccccc12 | ? | -30% | i | -12% | -17%
CC(NC(=O)c1cccnc1)c1nnc2n1CCN(Cc1ccc(-c3ccccc3Cl)o1)CC2 (stereo not given) | . | . | i | . | .
Cc1ccc(Nc2nc(N)nc(CC#N)n2)cc1 | 36% | 13µM* | i | 0% | -44%
O=C(NCCc1ccc(Cl)cc1)c1ccc(CS(=O)Cc2cccc(Cl)c2)o1 (stereo not given) | . | 8.9µM* | . | 1% | -19%
CN(C)c1ccc(/C=C/c2nc3ccccc3s2)c(Cl)c1 | . | -6% | . | . | -57%
OC[C@@H]1CN(Cc2ccc(-c3ccccc3)cc2)C[C@H](n2cnc3c(NC4CCC4)ncnc32)O1 | ? | ? | 18µM* | . | -19%
Nc1nc(-c2nn(Cc3ccccc3F)c3ncccc23)ncc1C1CC1 | . | . | . | 7% | .
COc1ccc(C(=O)NC(=S)Nc2ccc(CN3CCOCC3)cc2)cc1 | 11% | 0% | ? | -7% | -53%
CCc1ccc(CNC(=O)Cn2nc(-c3ccc(C)cc3)ccc2=O)cc1 | . | ? | . | 10µM* | -31%
CN(CCC#N)c1ccc(/C=C/c2ccnc3ccccc23)cc1 | . | ? | . | . | -37%
Cc1cc(C)c2cccnc2c1O | . | 3.2µM* | . | . | -56%
Cc1cccc(NC(=O)c2nc[nH]c2C(=O)N[C@@H](C)C(=O)OC(C)(C)C)c1 | -31% | ? | ? | 18µM* | -26%
Cc1ccc(N2C(=O)CC(Cc3cc(C)cc(C)c3)C2=O)cc1 (stereo not given) | -9% | 1% | i | -17% | -11%
O=C(NC(c1ccc(F)cc1)c1ccc2ccccc2n1)C1CCN(Cc2ccc3ccccc3n2)CC1 (stereo not given) | -23% | 13µM* | ? | . | -47%
CCCCCc1cc[n+](CC(=O)c2ccccc2)cc1 | . | 0% | . | . | -32%
CCCCCOc1ccc(CSC(=N)N)cc1[N+](=O)[O-] | -17% | ? | ? | 8.9µM* | -73%
COc1ccccc1CNc1nc(NCc2ccccc2F)c2sccc2n1 | ? | 13µM* | ? | . | -121%
C[C@@H]1CN([C@H](C)CO)S(=O)(=O)c2ccc(C#CC3CCCC3)cc2O[C@H]1CN(C)C(=O)Cc1ccccc1 | ? | ? | 22µM* | . | 16µM*
O=C1C=CC(=C(c2ccc(O)cc2)c2ccc(O)cc2)C=C1 | ? | ? | 16µM* | -10% | 10µM*
